Drawing on PubChem BioAssay AID1347426 (Functional Genomics Laboratory (NCATS/FGL), 2020), this text covers median seed-adjusted z-score for 108 sequences.

Hit rate of the full screen: of about 31,000 sequences, about 1,400 (4.5%) were called active.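 How the source made its calls: active means median seed-adjusted z-score above 1 or below -1; inactive means the rest.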 Shown is part of a subset that was picked to be rich in actives.

This assay in a line: Novel Modifiers of Survival Motor Neuron (SMN) Protein: Gene Identification via Genome-wide siRNA Screen. The following applies: HEK293T SMN2-luciferase reporter, siRNA knockdown, 72 h; actives lie on both sides. The essentials: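 Each of three siRNAs per gene is reverse-transfected (1 pmol) into reporter HEK293T cells whose luciferase output tracks SMN protein level. After 72 h culture, ONE-Glo luminescence is control-normalized, log10-transformed and MAD-standardized; Common Seed Analysis deprioritizes seed-driven hits.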
(Reporter assays use an easily measured gene product as a stand-in for the process of interest.)
Regarding GGAUUAAAGUGUGAAGACUTT against PRKCD, the median seed-adjusted z-score was -0.236 (inactive).

As to GGAGUCAAGUGAAGCAGAATT against L3MBTL2, the median seed-adjusted z-score is -0.312 (inactive). In the case of GGACAAGAACGGAAUUUCATT against SCLY it was 0.00396 (inactive); in that of AGAAGACUCUGGUAAUGUATT against WHSC1, 1.17 (active). In the case of ACGUGGAAGUGACCCGGAATT against MTX1 it was -0.159 (inactive).

In the case of CGGGUAUGUUGAUAGCAUATT against FAM12B, the median seed-adjusted z-score is 0.312 (inactive). In the case of GCAGCUUCACCUAUCCGAUTT against KLF4 it was 0.883 (inactive). In the case of CCAGUGCUCCCGAAACUGATT against KRTAP5-5 it was -1.07 (active); in that of AGUUCUCGGAGGUGCUUAATT against CKB, -0.236 (inactive). In the case of CAAGUAUAUUGAACGAGGATT against SLITRK4 it was -0.015 (inactive); in that of GAGCUAUGGUUACACGGUUTT against GABRQ, -0.54 (inactive); in that of CAAAAGGACAAAUCAACGATT against DDAH1, 0.138 (inactive). For GUUUCGGACCUAUCUCUGATT against RBM3, the median seed-adjusted z-score is 0.0539 (inactive). In the case of CAUUCGGUAUUUUAUUCUATT against SNRPD1 it was -2.97 (active); in that of GAAAUGACCUUAUUAGUCATT against RYK, -0.446 (inactive); in that of CCUAAGUUACUACUAGUAUTT against ENPP4, 0 (inactive).

In the case of GCCUACUGGUCAUUGAUCATT against GNMT, the median seed-adjusted z-score is 0.0261 (inactive). In the case of GGCCGUGUACUGUAUCAUUTT against NUP93 it was 1.01 (active). On to CCUCUAACGUACCAUCUAATT against OLAH, for which the median seed-adjusted z-score was -0.44 (inactive). Regarding GAGUCCUAUUACCAGCUCATT against SRM, the median seed-adjusted z-score was 0 (inactive).

For AGAUGGAGUUUGAUCCUAATT against POLR2G, the median seed-adjusted z-score is -4.19 (active).

As for UGGACAACUUUGUACCUAATT against EBP, the median seed-adjusted z-score was 0.017 (inactive).

Turning to GGACAUAAUGUAUUAUACUTT against DDHD1, the median seed-adjusted z-score is 0 (inactive). Regarding CCAUGAUACUCCACUCCCATT against GUCA2A, the median seed-adjusted z-score is 0.121 (inactive). In the case of GCAACUCCAUGUUUCAUAATT against PRMT1 it was -0.596 (inactive); in that of UAUGGGCUCUUGAACCAAATT against MTNR1B, -0.393 (inactive). In the case of ACUUGAAUCUUAGCAUUCATT against RAD9A it was -0.0564 (inactive); in that of GUGAUAAAGUGAUAAGAUUTT against CPA6, 0.343 (inactive); in that of GCUUAUCGGUUGAUCAUCATT against SLC6A4, 1.43 (active).

Turning to AGUUCUACAUGCCGGAUGATT against GGTLC1, the median seed-adjusted z-score is -0.298 (inactive). In the case of CUGCUCACCCUUUACAUCATT against KIF12 it was 0.0971 (inactive); in that of CUAUUAACAUGGUGACAGATT against EIF4A1, -1.05 (active).

AAGCACAACUUGACCGUGATT against USP20: the median seed-adjusted z-score is -0.369 (inactive).

Turning to GGUACAAAGCAAUCGGACATT against GUCA2B, the median seed-adjusted z-score was -0.146 (inactive). In the case of GUAGGACUCUCAUUCGGGATT against CCND1 it was -0.912 (inactive); in that of UCAUCGAACUGAAUACCAATT against STARD3, -0.314 (inactive); in that of CCAUUGCAAUCAACACCAATT against ALOX5, -0.201 (inactive).

Take GAACUUUCCUGUUACCUUUTT against CD81: the median seed-adjusted z-score is 0 (inactive). In the case of CAUUCACUUUGACACCAUATT against HSD17B7 it was 0.0836 (inactive); in that of CAUGGGUGCUUAUAAGUCATT against IL1A, 1.12 (active). Regarding CGGCUAUGACAAGUCAAUATT against PKDREJ, the median seed-adjusted z-score was 0.376 (inactive). In the case of UGCCCGCUGUAGAUGAGAATT against APOC2 it was -0.0599 (inactive); in that of CCAAAGAUAUCGGACCCUATT against PI4K2A, -0.486 (inactive).

For the sequence GAGUGAAGAUGAGUUGACATT against XRCC6, the median seed-adjusted z-score is 0 (inactive). As for CAAUCACUCAGGAACAAAUTT against CHMP6, the median seed-adjusted z-score is -1.81 (active). For the sequence GCAUUGGAGGUGAUCCUUUTT against SUCLG1, the median seed-adjusted z-score was -0.63 (inactive). In the case of CAAUAUUAGUUGCUGUAUATT against PPAP2A it was 0 (inactive); in that of CCAAAGGAGUCAGCACUGUTT against PLXNA1, 0 (inactive); in that of CAUCACCUGUAGAACCUGATT against PIAS2, -0.096 (inactive). In the case of GAAUAAUGCUUAUGCUAGATT against CLIC6 it was -0.00828 (inactive).

With GGUCUUGAAGUGUACCCUATT against ITGAV, the median seed-adjusted z-score was 1.17 (active). Turning to ACAAAAAGGGCAUACAUUATT against S100A7A, the median seed-adjusted z-score was 0.212 (inactive). In the case of CGAUGUCAGCAUUUCCGUUTT against EPRS it was -0.391 (inactive); in that of GGACGACCGUGUAUAGUUUTT against RFESD, -0.503 (inactive). In the case of GAACAUCGCAUAAUCCUGATT against ORC1L it was -0.536 (inactive); in that of GGAUAGUUUUUCGAAUUAATT against MYO9A, -0.567 (inactive). In the case of GGAACUCUAUGGUCAUCUATT against SSTR1 it was 0.285 (inactive); in that of CCUCAGCUUUUACAGCAAATT against RAD23A, -1.13 (active). For the sequence CAUGUCACCUGCAAAAUUATT against THEM2, the median seed-adjusted z-score was 0.449 (inactive). In the case of CCACAUCUCAAGUCCACUUTT against PPP1R1A it was -0.529 (inactive). In the case of GGAACAGGAUGAAUAUGCATT against HADHB it was -0.188 (inactive).

For GCAGUUGAAUUAUCACAGUTT against UQCRFS1, the median seed-adjusted z-score is -1.28 (active).

As for GGAGAUUCAGAUCCUCAAATT against JAK3, the median seed-adjusted z-score is -0.0926 (inactive). In the case of UGCUGAGGGUGUUCCCAGATT against GABRR2 it was 0 (inactive); in that of CAACAUGCCCAUUCGCUUUTT against ADIPOQ, 0.557 (inactive). In the case of AAUCAGAUUCUCAACCUAATT against KRT10 it was 0.493 (inactive); in that of GCAUCUACAUGACCAACCUTT against GPR35, -1.46 (active). In the case of CAAGAUUCUUGACCUUGAATT against PDP2 it was -0.0726 (inactive); in that of CGACAUGAUCUCCUACUCATT against ABLIM2, -0.26 (inactive); in that of CCAGCAAACUCAACCAACATT against KCNJ6, -1.6 (active). For the sequence ACAACGUGGUGAGAUGCAATT against LOXL1, the median seed-adjusted z-score was 0.0435 (inactive). In the case of GAGGUUUUCCAGACGGUGATT against EHD3 it was 0.569 (inactive). In the case of GGUCAUUAAUUUACAUGAATT against STK17A it was 0 (inactive); in that of GAUUUCUAGGCAUCCCGUATT against ARSA, 0.0938 (inactive); in that of GACCUUGAAUGUUCAACAUTT against ZNF470, -1.26 (active). Turning to GGUUCAAUGGAAAAGGGAATT against DLX6, the median seed-adjusted z-score is 0.0275 (inactive).

In the case of CCAAUACAGUGGAACCUAUTT against ATXN1, the median seed-adjusted z-score was -0.024 (inactive). In the case of GAAUUGGGCUUGUUGAUAUTT against KCNB2, the median seed-adjusted z-score was 1.22 (active).

CGACAUUGCCCUGCUCAAATT against ELA2B: the median seed-adjusted z-score is -0.154 (inactive).

On to GCCUUUGCAGGUAUCAGAATT against LYPLA1, for which the median seed-adjusted z-score is 0 (inactive). In the case of GGCUGAAAACGGAGCACAATT against PCDHB16, the median seed-adjusted z-score was -0.523 (inactive).

Take CAAAAGUGUAUAUAAACUUTT against NDUFS6: the median seed-adjusted z-score was -0.0128 (inactive).

For GACCAGAUGUGGACAAUCATT against TAF6, the median seed-adjusted z-score is -1.36 (active). In the case of CGAACGAGCUAUCACAGAATT against TFB1M it was 0.172 (inactive); in that of CUCAGAGAAUAAUCACAAATT against PER2, -0.113 (inactive). In the case of GCAGGAUGCUGUCAACAUATT against PSMD4 it was 1.46 (active); in that of CCCAUUCCCUGUGCUCCAATT against CARD10, -0.929 (inactive); in that of GCACCUGAAUGACACGCAATT against HOXD1, 0.144 (inactive). In the case of AUUUAUUUGUUGAGGUUAUTT against PIM3 it was -1.01 (active); in that of GGAAUGAUCUGACUAACUUTT against PECI, -0.0254 (inactive); in that of GGACUAUGUCUGCCUAUGATT against SCN7A, 0 (inactive). For CGGGUAAACUAUGAGCUGATT against ADCY2, the median seed-adjusted z-score was 0.173 (inactive). In the case of GGAACACUCAUGACUGUAATT against ZNF426 it was 0.2 (inactive). In the case of GGCUAUAGGGUGUAUAUUUTT against CDK8 it was -1.47 (active); in that of GGACCAAGCCCUAAAGGAATT against 4-Sep, -0.0124 (inactive); in that of CCUAUACUGUGGGCUAUAATT against STARD4, 0.173 (inactive).

With GGAUAACUUCUCCUUGUCATT against PRM3, the median seed-adjusted z-score is 0.249 (inactive). In the case of CCGGGACAGUGACAUCAUATT against ENDOD1 it was -0.138 (inactive); in that of GUUAUCCUCUAAUUGAUAATT against B3GALNT1, 0.128 (inactive).

Regarding CUUUGGAACAAAUACCGAATT against NXN, the median seed-adjusted z-score is 0.175 (inactive). In the case of GUGAAGAAGUUGCUUAUUATT against MAST1 it was -0.0897 (inactive); in that of GAGACAAGCUUCAACCACATT against SERPINA5, -1.01 (active); in that of CACCUCCGAUAAGCCCUAUTT against ZIC2, -0.162 (inactive). In the case of GAUCCUGAGUUAGAGAAGATT against METTL3 it was 0.261 (inactive); in that of GACCAUGGAUAAUAAGAAATT against CLCN6, -0.136 (inactive). In the case of GGAACGAGGCAGAUAUGGATT against NMNAT2 it was -1.58 (active); in that of GCAUUCACCAGAACGAGAATT against RIMS1, 0 (inactive); in that of GAUCUAUUCUUAAUGCCGATT against TFB1M, 0.172 (inactive).
